For 27 compounds, growth results are on record in PubChem BioAssay (NCI).

Test systems include T-47D breast; BT-549 breast; MDA-MB-435 melanoma; SW-620 colon; HCT-116 colon; KM12 colon; MCF7 breast; HCC-2998 colon.
Experiment in all cases: NCI-60 one-dose screen, 48 h (100 = growth as untreated, 0 = no growth, -100 = all killed)
What all share (conditions): 10 µM unless noted

This is part of a sample that, as a whole, favours compounds with a hit. Of some 83,000 tested, about 20% had one in any assay.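 Negative percent growth values reflect cell death: -40 means 40% of the cells present at the start died, and -100 means all died.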 A number with no mark means an inactive call. The source made the active and inactive calls. Rule for the calls: active = growth percent below 10; inactive = the rest.

In the case of `COC(=O)C(=[N+]=[N-])C(=O)c1ccc([N+](=O)[O-])o1`, the growth is 89.7% in the assay with T-47D breast; 101% in the assay with BT-549 breast; 103% in the assay with MDA-MB-435 melanoma; 44% with SW-620 colon; 73.4% in the assay on HCT-116 colon; 94.9% in the assay on KM12 colon.
Consider `Oc1ccc2ccccc2c1N=Nc1nccs1`, for which the growth in the assay with T-47D breast was 15.5%; in the assay on MDA-MB-435 melanoma, 35.3%; in the assay on SW-620 colon, 24.7%; in the assay on MCF7 breast, 17.1%; with HCT-116 colon, -20.8% (active); with KM12 colon, 25%.
For `N#CC1c2ccccc2C=CN1C(=O)CCCl` (stereo unspecified), the growth in the assay on T-47D breast was 52.4%; in the assay on BT-549 breast it was 92.1%; with MDA-MB-435 melanoma, 94%; in the assay with SW-620 colon it was 55.8%; in the assay with HCT-116 colon, 84.1%; in the assay with HCC-2998 colon, 110%. In addition, in the assay with KM12 colon, the growth was 86.4%.
Regarding `COc1ccc(C(OCC2OC(n3ccc(NC(=O)c4ccccc4)nc3=O)C(O)C2O)(c2ccccc2)c2ccccc2)cc1` (stereo unspecified), the growth in the assay on T-47D breast is 40.2%; in the assay on BT-549 breast, 44.3%; in the assay with MDA-MB-435 melanoma, 31.1%; in the assay with SW-620 colon, 56%; with HCT-116 colon, 3.43% (active); in the assay on HCC-2998 colon, 75.8%. In the assay on KM12 colon, the growth was 19.2%.
For `O=C1C=CC(=O)N1c1cccc2c1CCCC2`, the growth in the assay on T-47D breast was 86.5%; in the assay with BT-549 breast, 112%; in the assay on MDA-MB-435 melanoma, 88.5%; in the assay with SW-620 colon it was 99.6%; with HCT-116 colon it was 95%; with HCC-2998 colon, 118%. Also, the growth in the assay with KM12 colon was 109%.
With `CC(O)C(O)C(O)C(O)C(O)C(=O)NNc1ccccc1` (stereo unspecified), the growth is 76.4% in the assay on T-47D breast; 105% in the assay on BT-549 breast; 86.4% in the assay on MDA-MB-435 melanoma; 75.6% with SW-620 colon; 87.6% in the assay on HCT-116 colon; 95.1% in the assay on HCC-2998 colon. In addition, in the assay on KM12 colon, the growth was 85.7%.
Take `COc1ccc2c(c1OC)OCC(CN(C)C)C2=O` (stereo unspecified): the growth with T-47D breast was 69.5%; in the assay on BT-549 breast, 82.4%; with MDA-MB-435 melanoma, 96.1%; in the assay with SW-620 colon, -78.3% (active); in the assay with HCT-116 colon it was 77.6%; in the assay on HCC-2998 colon, 105%. The growth in the assay with KM12 colon is 96.8%.
For `O=C1C=CC(O)=CC1=P(c1ccccc1)(c1ccccc1)c1ccccc1`, the growth was 96.3% with T-47D breast; 103% in the assay with MDA-MB-435 melanoma; 98.2% in the assay on SW-620 colon; 91.7% in the assay on MCF7 breast; 88% with HCT-116 colon; -29.4% (active) in the assay with HCC-2998 colon. For the same compound, the growth with KM12 colon is 99.7%.
For `N=C1C=C(N)C(=O)c2ccccc21`, the growth is -46.1% (active) with T-47D breast; -99.1% (active) with BT-549 breast; -75.7% (active) in the assay with MDA-MB-435 melanoma; -85% (active) in the assay on SW-620 colon; -98.7% (active) in the assay on HCT-116 colon; -99.5% (active) with HCC-2998 colon. In addition, the growth in the assay with KM12 colon was -82.4% (active).
As to `CCCCCCCCCCCC1N=C(N)N=C(N)N1c1cccc(Br)c1` (stereo unspecified), the growth with T-47D breast was 38.4%; in the assay with MDA-MB-435 melanoma, 22.4%; with SW-620 colon, -93.9% (active); in the assay with MCF7 breast, -87.8% (active); with HCT-116 colon it was -100% (active); in the assay on HCC-2998 colon, -87.7% (active). In the assay with KM12 colon, the growth is -91.8% (active).
Take `Oc1c(Cl)cc(Cl)cc1C(c1cc(Cl)cc(Cl)c1O)C(Cl)(Cl)Cl`: the growth in the assay on T-47D breast was 1.95% (active); in the assay with BT-549 breast, 7.91% (active); in the assay on SW-620 colon, 9.94% (active); with MCF7 breast, 4.85% (active); with HCT-116 colon it was 0.34% (active); in the assay on KM12 colon, -0.332% (active).
Consider `OC(c1cc(C23CC4CC(CC(C4)C2)C3)nc2c(Cl)cc(Cl)cc12)C1CCCCN1` (stereo unspecified), for which the growth with T-47D breast was -74.3% (active); in the assay with BT-549 breast, 37.7%; in the assay with MDA-MB-435 melanoma it was -66.1% (active); with SW-620 colon, -68.1% (active); in the assay with HCT-116 colon it was -84% (active); in the assay with HCC-2998 colon it was -71.7% (active). Moreover, the growth in the assay with KM12 colon is -91.4% (active).
As for `O=C(C[P+](c1ccccc1)(c1ccccc1)c1ccccc1)c1ccccc1`, the growth in the assay on T-47D breast is 89.9%; in the assay on MDA-MB-435 melanoma, 98.5%; with SW-620 colon it was 97.3%; in the assay with MCF7 breast, 90.6%; with HCT-116 colon it was 76.8%; in the assay on HCC-2998 colon, 93.9%. For the same compound, in the assay on KM12 colon, the growth was 101%.
In the case of `O=[N+]([O-])C=C(c1ccccc1)c1ccccc1`, the growth in the assay on T-47D breast is 66.2%; in the assay on BT-549 breast it was 76.6%; in the assay with MDA-MB-435 melanoma, 23.7%; in the assay with MCF7 breast it was 84.8%; in the assay with HCT-116 colon, 64%; in the assay with HCC-2998 colon, 87.3%. Besides, in the assay on KM12 colon, the growth was 66.4%.
For `S=C(SSC(=S)N1CCOCC1)N1CCOCC1`, the growth is 79.8% in the assay with T-47D breast; 141% in the assay on BT-549 breast; 53.6% in the assay on MDA-MB-435 melanoma; -57.5% (active) in the assay with SW-620 colon; 40.1% in the assay on HCT-116 colon; 49.6% in the assay with HCC-2998 colon. The growth with KM12 colon was 69.5%.
For `O=[N+]([O-])c1ccc([I+]c2ccccc2)cc1`, the growth with T-47D breast is -20% (active); in the assay on MDA-MB-435 melanoma, 20.8%; in the assay on SW-620 colon, 19.5%; in the assay with MCF7 breast it was -29% (active); with HCT-116 colon it was -31.4% (active); in the assay on HCC-2998 colon it was 46.1%. In addition, the growth in the assay on KM12 colon was -75.7% (active).
Turning to `CC(C)N=C(N)/N=C(\N)Nc1ccc2ccc3ccccc3c2c1`, the growth in the assay with T-47D breast was -67.8% (active); with BT-549 breast, -55.3% (active); with MDA-MB-435 melanoma it was -93.7% (active); with MCF7 breast, -90.5% (active); with HCT-116 colon it was 3.26% (active); with KM12 colon, -82.2% (active).
On to `O=C1C(=O)c2cc([N+](=O)[O-])ccc2-c2ccccc21`, for which the growth in the assay with T-47D breast is -35.6% (active); in the assay on MDA-MB-435 melanoma, -79.3% (active); with SW-620 colon it was -81.1% (active); in the assay with MCF7 breast it was -55.3% (active); in the assay on HCT-116 colon, -92.5% (active); with HCC-2998 colon, 65.9%. In the assay with KM12 colon, the growth was -81.7% (active).
As for `COc1ccc2nc3cc([N+](=O)[O-])ccc3c(NNc3ccccc3)c2c1`, the growth in the assay with T-47D breast was 77.9%; in the assay with BT-549 breast, 67.3%; in the assay with MDA-MB-435 melanoma it was 107%; in the assay with SW-620 colon it was 86.1%; in the assay on HCT-116 colon, 41.2%; with KM12 colon, 81.7%.
For the compound `CCCCCCCCCCCCCCCc1ccc(C(=O)C[n+]2ccccc2)cc1`, the growth in the assay on T-47D breast is -25.1% (active); in the assay on MDA-MB-435 melanoma it was -78.1% (active); in the assay with SW-620 colon, -79.1% (active); in the assay with MCF7 breast it was -88.6% (active); in the assay on HCT-116 colon, -97.7% (active); in the assay on KM12 colon it was -97.7% (active).
Turning to `CC(=O)Nc1ccc(C(=O)CCl)cc1`, the growth in the assay with BT-549 breast was 58.6%; in the assay with MDA-MB-435 melanoma, 14.4%; in the assay with SW-620 colon, -16.6% (active); with MCF7 breast, 3.18% (active); with HCT-116 colon, 32.3%; in the assay with KM12 colon it was 85.7%.
Consider `Oc1ccccc1N=Cc1ccccc1`, for which the growth with BT-549 breast was 79.7%; in the assay on MDA-MB-435 melanoma, 87%; with SW-620 colon it was 85.1%; in the assay on MCF7 breast, 74.3%; with HCT-116 colon, 69.4%; in the assay on HCC-2998 colon it was 100%. Besides, in the assay with KM12 colon, the growth was 74.1%.
As for `CCOC(=O)NC(/C=C/c1ccccc1)NC(=O)OCC`, the growth was 107% in the assay on BT-549 breast; 106% in the assay with MDA-MB-435 melanoma; 100% in the assay with SW-620 colon; 101% in the assay with MCF7 breast; 93.6% in the assay on HCT-116 colon; 112% in the assay with HCC-2998 colon. Further, the growth with KM12 colon was 107%.
On to `CC(=O)N1CC(=O)NC1=S`, for which the growth in the assay with BT-549 breast is 103%; in the assay on MDA-MB-435 melanoma, 98.3%; in the assay with SW-620 colon it was 102%; with MCF7 breast it was 94.1%; in the assay with HCT-116 colon it was 102%; in the assay on HCC-2998 colon, 95%. The growth in the assay with KM12 colon is 103%.
`Nc1ccc(C(=O)/C=C/c2ccccc2)cc1`: the growth with BT-549 breast was 61.1%; with MDA-MB-435 melanoma, 96.8%; in the assay with SW-620 colon it was 103%; in the assay on MCF7 breast it was 73.3%; with HCT-116 colon, 60.3%; with HCC-2998 colon, 100%. Besides, the growth with KM12 colon was 74.2%.
Consider `c1ccc(-c2cc3cc4ccccc4cn3c2)cc1`, for which the growth was 91.4% in the assay on MDA-MB-435 melanoma; 89.9% in the assay with SW-620 colon; 88.8% in the assay on MCF7 breast; 88% in the assay with HCT-116 colon; 121% in the assay on HCC-2998 colon; 86.2% with KM12 colon.
Turning to `CC1CC(C)(C)OB(OC(C)CC(C)(C)OB2OC(C)CC(C)(C)O2)O1` (stereo unspecified), the growth in the assay with BT-549 breast is 77.7%; in the assay with MDA-MB-435 melanoma, 107%; in the assay with SW-620 colon it was 117%; in the assay on MCF7 breast, 96.6%; in the assay on HCT-116 colon, 99.9%; with HCC-2998 colon, 93.3%. The growth in the assay on KM12 colon is 101%.
